Among the data in PubChem BioAssay AID651703 (Broad Institute, 2012) are outcome values, retold here.

In all, about 1,200 compounds went through this assay and about 970 (81%) were called active. How the calls were made is not given here. The set was probably picked from earlier hits. A selection follows. A call without a number means that no potency is given here. Potency and affinity values are given separately. Non-standard residues stand in square brackets, D forms with d. Residues, ends and D or L forms follow the SMILES beside them. *: point of attachment. Ac5c = NC1(C(=O)O)CCCC1; Cbz = O=C(OCc1ccccc1)*

The experiment deals with Transforming acidic coiled-coil-containing protein 3 (Homo sapiens) (UniProt Q9Y6A5). The experiment in a line: ARNT/TACC3 interaction disruptors, potency, confirmation, biochemical, AlphaScreen, cherry-picked samples (AID 651703).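 Further: TACC3 partner is the GST-tagged E629A mutant dimer; hits lower the signal meaning they disrupt ARNT binding to TACC3.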 The conditions noted are these: AlphaScreen His-ARNT PAS-B / GST-TACC3 binding, luminescence; series mostly up to 68 µM. A general note: Alpha assays give light when donor and acceptor beads are brought close together.
Take `COc1ccc(-c2nc(CN3CCC(C(=O)NC4CCCc5ccccc54)CC3)c(C)o2)cc1OC` (stereo not drawn): the outcome was inactive. As for `O=C(C[C@@H]1CC[C@H](NC(=O)CN2CCOCC2)[C@H](CO)O1)NCCc1ccncc1`, the outcome was inactive.

As to `CN(C)S(=O)(=O)N1CCN(S(=O)(=O)c2ccc(F)cc2)CC1`, the outcome was inactive. In the case of `Cc1nnc(NC(=O)CSc2nnc(CNC(=O)c3ccc(F)cc3)o2)s1`, the call was inactive. Turning to `COc1ccc2cc1Oc1ccc(cc1)C[C@H]1c3cc(c(OC)cc3CCN1C)Oc1c(OC)c(OC)cc3c1[C@@H](C2)N(C)CC3`, the call was inactive. Turning to `CCC(C(=O)Nc1ncn[nH]1)(C(F)(F)F)C(F)(F)F`, the compound was classed as inactive. The entry for `CC(=O)c1cccc(NC(=O)N2CCCC2C(=O)NCc2ccccc2)c1` (stereo not drawn) is “inactive”. Turning to `COc1ccc(/C(C)=N\NC(=O)CSc2nnc(C)s2)cc1`, the result was inactive.

As to `O=C(NCC1CC1)c1cc(-c2ccccc2)on1`, the call was inactive. Consider `NS(=O)(=O)c1ccc(CCNC(=O)c2ccc3c(c2)OCO3)cc1`, for which the compound was classed as inactive. Consider `O=C(NCCCO)c1cc(-c2ccccc2)on1`, for which the call was inactive.

In the case of `Oc1c(Br)cccc1/C=N/c1ncn[nH]1`, the result was inactive.

For the compound `Cn1c(=NC(=O)c2cnccn2)sc2ccccc21`, the compound was classed as inactive. For the compound `O=C1NC[C@H](c2ccccc2)OC(=O)[C@H](Cc2ccc(F)cc2)CC/C=C/C[C@@H]1CC(=O)N(CCO)Cc1ccccc1`, the call was inactive. Turning to `COc1ccc(Nc2nc(N)nc(CN3CCOCC3)n2)cc1`, the call was inactive. Next, `Fc1ccc(/C=N/Nc2ncnc3nc[nH]c23)cc1F`: “inactive”; `CCn1c(Cc2ccccc2)nnc1SCC(=O)Nc1ccc(N)cc1`: “inactive”. For `COCCNC(=O)Cn1cc(C(=O)c2cccs2)c2ccccc21`, the compound was called inactive. With `C[C@H]1CCCCO[C@H](CN(C)C(=O)Nc2ccc(F)cc2)[C@@H](C)CN([C@@H](C)CO)C(=O)c2cc(NS(=O)(=O)c3ccc(Cl)cc3)ccc2O1`, the compound was called inactive. Next, `CC(OC(=O)Cc1c(F)cccc1Cl)C(=O)NC1(C#N)CCCCC1` (stereo not drawn): “inactive”. Turning to `Nc1ccc(C(=O)Nc2ccc3c(O)cc(S(=O)(=O)O)cc3c2)cc1`, the call was inactive.

For the compound `Cc1cc2c(NC(=O)CC(C)(C)CC(=O)O)cccc2nn1`, the call was inactive.

`CCN1CCN(c2ccc(NC(=O)c3cccc(S(=O)(=O)N4CCCC4)c3)cc2)CC1`: the outcome was inactive.

With `O=C(O)c1ccc(Br)c(S(=O)(=O)N2CCCC2)c1`, the compound was called inactive.

For `COc1cc(/C=N/NC(=O)CCN2CCN(c3ccccc3)CC2)cc(OC)c1OC`, the call was inactive.

For the compound `O=C(Nc1cn2ccccc2n1)c1cc(-c2ccccc2)on1`, the compound was classed as inactive. Turning to `CC(NC(=O)COC(=O)c1ccc([N+](=O)[O-])o1)c1ccccc1` (stereo not drawn), the result was inactive.

Consider `COC(=O)c1[nH]c2ccc(C)cc2c1NC(=O)c1ccccc1[N+](=O)[O-]`, for which the compound was classed as inactive. Consider `O=C(NC1CCc2ccccc2C1)c1cc(-c2ccccc2)on1` (stereo not drawn), for which the compound was called inactive.

Turning to `Cc1ccccc1Oc1nc(-c2ccccn2)nc2ccccc12`, the compound was classed as inactive. With `CCOC(=O)CC(NC(=O)Cc1ccc(F)cc1)c1ccccc1Cl` (stereo not drawn), the call was inactive.

For `COc1cc(C2Nc3ccccc3C(=O)N2NS(C)(=O)=O)c([N+](=O)[O-])cc1OC` (stereo not drawn), the outcome was inactive. For the compound `NC1=NN=C(N2N=C(c3ccccc3)CC2(O)C(F)(F)F)n2ncnc2C1` (stereo not drawn), the compound was classed as inactive. The entry for `O=C1C=C(O)c2cccc(O)c2C1=O` is “inactive”; for `CCc1c(C)sc(NC(=O)C2CC(c3c(F)cccc3Cl)=NO2)c1C#N` (stereo not drawn) it is “inactive”. Turning to `CC[C@]1(O)CC2CN(CCc3c([nH]c4ccccc34)[C@@](C(=O)OC)(c3cc4c(cc3OC)N(C=O)[C@H]3[C@@](O)(C(=O)OC)[C@H](OC(C)=O)[C@]5(CC)C=CCN6CC[C@]43[C@@H]65)C2)C1` (stereo partly drawn), the compound was called inactive. With `COc1ccccc1C(=O)Nc1ccccc1N1CCCCC1`, the compound was called inactive.

As to `O=C(C[C@H]1C=C[C@@H](NC(=O)Nc2ccccc2)[C@@H](CO)O1)NCc1ccccn1`, the outcome was inactive. As to `Cc1ccc(N(C)S(=O)(=O)c2cccc(C(=O)Oc3ccc4c(C)cc(=O)oc4c3)c2)cc1`, the result was inactive. On to `Cc1ccc(S(=O)(=O)Cn2nnnc2C(c2ccccc2)N2CCN(c3ccccc3)CC2)cc1` (stereo not drawn), for which the call was inactive. Take `O=C(NC1Cc2ccccc2C1)[C@H]1N[C@H]2c3cccc(=O)n3C[C@H]2[C@@H]1CO`: the result was inactive. For the compound `Cc1[nH]n(-c2ccccc2)c(=O)c1C(c1ccc(C(=O)O)cc1)c1c(C)[nH]n(-c2ccccc2)c1=O`, the outcome was inactive.

Consider `Cc1[nH]n(-c2ccccc2)c(=O)c1C(c1ccc(O)c([N+](=O)[O-])c1)c1c(C)[nH]n(-c2ccccc2)c1=O`, for which the call was inactive. Regarding `Cn1c(CCNC(=O)c2ccc(Cl)c(Cl)c2)nnc1SCc1ccc(Cl)c(Cl)c1`, the compound was called inactive. In the case of `COc1ccc(CCNC(=O)C23CCC(C)(C(=O)C2Br)C3(C)C)cc1OC` (stereo not drawn), the call was inactive. `O=C(c1cc(-c2ccccc2)on1)N1CCN(c2ccncc2)CC1`: the compound was called inactive. As for `O=C(C1=C(O)C(=O)N(Cc2ccccc2)C1c1ccncc1)c1ccco1` (stereo not drawn), the result was inactive.

Consider `COc1cc(Cc2nccc3cc(OC)c(OC)cc23)c(S(=O)(=O)O)cc1OC`, for which the compound was classed as inactive.

Consider `CC=Cc1ccc2n(c1=O)C[C@H]1[C@H](CO)[C@@H](C(=O)NC3CCC3)[C@@H]2N1S(=O)(=O)c1cn(C)cn1` (mixture of isomers), for which the call was inactive.

With `Cc1cc(C)c(C(N)=O)c(Nc2cccc3ccccc23)n1`, the call was inactive. For `COc1ccc(Nc2nnc(-c3ccc(C(N)=O)cc3)c3ccccc23)cc1`, the result was inactive. In the case of `C[C@@H]1CN([C@@H](C)CO)C(=O)c2cc(NS(=O)(=O)c3cccs3)ccc2O[C@H]1CN(C)CC1CCCCC1`, the compound was classed as inactive.

`COc1ccc(-c2cnc3c(c2)C(=O)N([C@@H](C)CO)C[C@@H](C)[C@@H](CN(C)Cc2cccnc2)O3)cc1`: the compound was classed as inactive. As for `C/C(=C\C(=O)c1ccccc1)Nc1ccc(N2CCOCC2)cc1`, the outcome was inactive. Turning to `CCCc1nnc(NS(=O)(=O)c2ccc(C)cc2)o1`, the outcome was inactive. `Cc1ccc(S(=O)(=O)n2nc(C)c(C#N)c2N)cc1`: the outcome was inactive. On to `COC(=O)c1c(N)n(-c2ccc(NC(C)=O)cc2)c2nc3ccccc3nc12`, for which the compound was classed as inactive. As for `CC(C)C#Cc1ccc2c(c1)O[C@@H](CN(C)C(=O)CN(C)C)[C@@H](C)CN([C@@H](C)CO)S2(=O)=O`, the result was inactive. Take `CC(C)NC(=O)N(C)C[C@H]1OCCCC[C@H](C)Oc2ccc(NC(=O)Nc3ccccc3)cc2C(=O)N([C@H](C)CO)C[C@@H]1C`: the outcome was inactive. In the case of `C[C@@H]1CCCCO[C@H](CN(C)Cc2ccncc2)[C@H](C)CN([C@H](C)CO)C(=O)c2cc(NC(=O)C3CCCCC3)ccc2O1`, the outcome was inactive. Turning to `COc1ccc(NC(=O)Nc2ccc3c(c2)C(=O)N([C@H](C)CO)C[C@@H](C)[C@@H](CN(C)C(=O)CCC(F)(F)F)OCCCC[C@H](C)O3)cc1`, the compound was called inactive.

For the compound `CC(C)NC(=O)Nc1ccc2c(c1)C(=O)N([C@H](C)CO)C[C@H](C)[C@@H](CN(C)C(=O)Cc1ccccc1)OCCCC[C@H](C)O2`, the compound was classed as inactive.

In the case of `CN(C)C(=O)c1cccc(-c2ccc3c(c2)[C@@H]2[C@@H](CCN2C(=O)c2cccnc2)[C@@H](CO)N3)c1`, the outcome was inactive.

Turning to `O=C(C[C@H]1C=C[C@H](NS(=O)(=O)c2ccc(F)cc2)[C@H](CO)O1)N1CCN(c2ccccc2)CC1`, the call was inactive. The entry for `C[C@H](CO)N1C[C@H](C)[C@@H](CN(C)Cc2ccccn2)Oc2ncc(C#CC3(O)CCCC3)cc2C1=O` is “inactive”.

Take `COc1ccc(OC)c(-n2nnnc2SCC(=O)Nc2ccccc2OC)c1`: the call was inactive. Next, `CC(=O)N(C)C1=C(O)c2ccccc2C(=O)C1=O`: “inactive”. Next, `O=C(Nc1ccc2c(c1)OCO2)c1ccc2c(c1)OCO2`: “inactive”. Consider `COc1ccc(OC)c2nc3c(C(=O)NCCN(C)C)cccc3nc12`, for which the call was inactive. Consider `CN(C)CCNC(=O)c1cc(-c2ccccc2)on1`, for which the compound was classed as inactive.

Turning to `CCn1cc(/C=C2/SC(=S)NC2=O)c(C)n1`, the result was inactive.

As for `Nc1ccc2nn(-c3ccc(F)cc3)nc2c1`, the compound was classed as inactive. For the compound `Cc1ccc(CNC(=O)c2cc(-c3ccccc3)on2)cc1`, the outcome was inactive. The entry for `COc1ccc(C2=C(C)CC(C)(C)NC2=O)cc1OC` is “inactive”. On to `O=c1ccc(-c2ccc(S(=O)(=O)Nc3ccc(F)cc3)s2)n[nH]1`, for which the call was inactive. As for `O=C(Nc1ncc2ccccc2n1)c1cc(-c2ccccc2)on1`, the result was inactive.

With `O=C(NCc1ccccc1)c1cc(-c2ccccc2)on1`, the compound was called inactive. Take `Cn1c(NC(=O)c2cc(-c3ccccc3)on2)nc2ccccc21`: the result was inactive. Turning to `CCCCNC(=O)c1cc(-c2ccccc2)on1`, the compound was classed as inactive. Take `O=C(NCCN1CCCCC1)c1cc(-c2ccccc2)on1`: the call was inactive. Next, `O=c1c(C=NCCCn2ccnc2)c(-c2ccccc2)[nH]n1-c1nc2ccccc2s1`: “inactive”; `Cc1[nH][nH]c(=O)c1C(c1ccc(O)c(Br)c1)c1c(C)[nH][nH]c1=O`: “inactive”. For `Cc1[nH][nH]c(=O)c1C(c1ccc(Br)cc1)c1c(C)[nH][nH]c1=O`, the compound was called inactive. For the compound `Cc1[nH][nH]c(=O)c1C(c1ccc(Cl)cc1)c1c(C)[nH][nH]c1=O`, the call was inactive.

`O=C(C[C@@H]1CC[C@H](NC(=O)Nc2cc(F)ccc2F)[C@@H](CO)O1)Nc1ccc(-c2ccccc2)cc1`: the outcome was inactive. Consider `COc1cc(C2C(C#N)=C(N)Oc3n[nH]c(C)c32)ccc1OC(=O)c1ccccc1` (stereo not drawn), for which the compound was classed as inactive.

For `COC(=O)C1(NC(=O)CNC(=O)OCc2ccccc2)CCCC1` (Cbz-Gly-[Ac5c]-OMe), the outcome was inactive.

With `Cn1c(N)c(C(=O)c2cc(-c3ccccn3)nc3ccccc23)c(=O)[nH]c1=O`, the result was inactive. On to `CCN(CC)CCCNc1nc2ccccc2c2[nH]c3ccc(OC)cc3c12`, for which the compound was classed as inactive. Regarding `Cc1c(NC(=O)c2cccnc2C(=O)O)cccc1C(=O)O`, the outcome was inactive. The entry for `N#Cc1ccc(CC(=O)c2ccccc2)[nH]c1=O` is “inactive”. The entry for `C[C@H](CO)N1C[C@H](C)[C@H](CN(C)Cc2cccnc2)Oc2cc(C#CCN(C)C)ccc2S1(=O)=O` is “inactive”; for `C[C@@H]1CN([C@H](C)CO)S(=O)(=O)c2ccc(C#Cc3ccccn3)cc2O[C@@H]1CN(C)C(=O)C1CC1` it is “inactive”.
